This note sets out measurements from PubChem BioAssay.

Test [1] in a line: antimalarial activity against Dd2 strain (AID 2302;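 active = growth inhibition above 50% at the single 2 µM test dose, taken to imply half-maximal potency below 2 µM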;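 also: 0% = DMSO untreated growth and 100% = chloroquine plus artemisinin killed control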). Particulars: P. falciparum Dd2 in RBCs, LDH growth readout, 72 h; at 2 µM; stronger effect = higher value.
A short description of test [2]: human hepatoma cell viability loss – ATP luminescence, cytotoxicity control for P. falciparum antimalarial project, primary screen (AID 2303;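 active = inhibition above 50%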;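 also: 0% = DMSO wells and 100% = digitonin-killed cells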). Particulars: HepG2 viability, 24-48 h, at 10 µM, stronger effect = higher value.
The target in test [3] is L-lactate dehydrogenase (Plasmodium falciparum (isolate CDC / Honduras)) (UniProt Q27743). Nature of the test: PfLDH activity inhibition – cell lysate, 3D7 strain, counter-screen for P. falciparum growth inhibition project (AID 2304).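 Also: 0% = vehicle and 100% = reference inhibitor.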 Particulars: P. falciparum 3D7 crude extract, LDH APAD/NBT absorbance; at 2 µM; stronger effect = higher value. In general terms: Counterscreens check selectivity or assay interference.

A short description of test [4]: inhibition of 3D7 malaria parasite growth – strain 3D7 (AID 2306).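 Also: 0% = DMSO wells and 100% = chloroquine plus artemisinin control wells.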 The note with it: P. falciparum 3D7 erythrocytic growth, LDH absorbance, 72 h; at 2 µM; stronger effect = higher value.
Test [5] addresses Calcium-dependent protein kinase 1 (Plasmodium falciparum (isolate 3D7)) (UniProt P62344). The experiment in a line: PfCDPK1 kinase inhibitors, biochemical, TCAMS library (AID 1159585; cut-off not given, nearly all actives have IC50 up to about 0.98 µM;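 also: inhibitors leave more ATP so luminescence rises with inhibition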). Particulars: recombinant PfCDPK1, Kinase-Glo ATP depletion luminescence.
Test [6] deals with Plasmodium falciparum protein kinase 6 (PK6, PF3D7_1337100) (UniProt Q8IDW1). Nature of the test: PfPK6 kinase inhibitors, biochemical, TCAMS library (AID 1159586). Particulars: recombinant PfPK6, Kinase-Glo ATP depletion luminescence.
The target in test [7] is Protein kinase 7 (PK7), Plasmodium falciparum 3D7 (PF3D7_0213400) (UniProt Q7YTF7). The experiment in a line: inhibition of Plasmodium PK7 catalytic activity – biochemical, TCAMS antimalarial set, Kinase-Glo luminescence (AID 1159587). The note with it: recombinant PfPK7, Kinase-Glo ATP depletion luminescence.
The target in test [8] is Calcium-dependent protein kinase 4 (Plasmodium falciparum (isolate 3D7)) (UniProt Q8IBS5). Nature of the test: PfCDPK4 kinase inhibitors, biochemical, TCAMS library (AID 1159588; cut-off not given, nearly all actives have IC50 up to about 0.91 µM). Particulars: recombinant PfCDPK4, Kinase-Glo ATP depletion luminescence. (In general: In Kinase-Glo more light means more ATP remaining.)

Structures are written as SMILES. Unmarked numbers belong to inactive results. For part of these data: Results with a measured potency or affinity are listed apart. Activity calls are given as the source filed them. Unless noted, no rule for the calls is given here.

Chain of Protein kinase 7 (PK7), Plasmodium falciparum 3D7 (PF3D7_0213400) (Q7YTF7 1-343): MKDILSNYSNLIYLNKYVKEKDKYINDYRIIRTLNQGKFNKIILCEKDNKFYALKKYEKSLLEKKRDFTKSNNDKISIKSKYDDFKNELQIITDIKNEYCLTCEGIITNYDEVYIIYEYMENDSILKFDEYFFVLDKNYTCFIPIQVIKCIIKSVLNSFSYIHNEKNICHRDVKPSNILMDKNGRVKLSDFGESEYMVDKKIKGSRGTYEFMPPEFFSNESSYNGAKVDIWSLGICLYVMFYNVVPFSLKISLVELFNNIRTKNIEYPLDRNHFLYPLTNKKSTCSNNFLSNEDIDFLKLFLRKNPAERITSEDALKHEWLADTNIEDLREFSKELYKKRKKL
Chain of L-lactate dehydrogenase (Plasmodium falciparum (isolate CDC / Honduras)) (Q27743 whole entry, looked up): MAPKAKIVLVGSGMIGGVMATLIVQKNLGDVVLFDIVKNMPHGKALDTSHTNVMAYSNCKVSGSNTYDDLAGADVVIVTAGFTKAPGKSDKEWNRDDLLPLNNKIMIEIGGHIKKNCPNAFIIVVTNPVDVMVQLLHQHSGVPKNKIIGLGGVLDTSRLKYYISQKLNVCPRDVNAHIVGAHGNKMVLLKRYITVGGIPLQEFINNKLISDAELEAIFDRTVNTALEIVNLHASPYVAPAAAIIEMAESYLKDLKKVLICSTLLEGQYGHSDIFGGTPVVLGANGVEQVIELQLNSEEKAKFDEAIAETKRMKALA
Chain of Plasmodium falciparum protein kinase 6 (PK6, PF3D7_1337100) (Q8IDW1 1-305): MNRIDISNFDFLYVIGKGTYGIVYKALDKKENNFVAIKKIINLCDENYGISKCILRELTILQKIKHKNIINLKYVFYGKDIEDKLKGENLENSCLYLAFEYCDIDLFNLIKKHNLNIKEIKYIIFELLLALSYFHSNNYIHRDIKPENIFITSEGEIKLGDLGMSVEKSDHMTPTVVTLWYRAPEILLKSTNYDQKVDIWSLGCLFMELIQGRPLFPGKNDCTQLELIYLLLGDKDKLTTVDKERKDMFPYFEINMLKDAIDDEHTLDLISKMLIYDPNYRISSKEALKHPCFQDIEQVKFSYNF
Chain of Calcium-dependent protein kinase 1 (Plasmodium falciparum (isolate 3D7)) (P62344 whole entry, looked up): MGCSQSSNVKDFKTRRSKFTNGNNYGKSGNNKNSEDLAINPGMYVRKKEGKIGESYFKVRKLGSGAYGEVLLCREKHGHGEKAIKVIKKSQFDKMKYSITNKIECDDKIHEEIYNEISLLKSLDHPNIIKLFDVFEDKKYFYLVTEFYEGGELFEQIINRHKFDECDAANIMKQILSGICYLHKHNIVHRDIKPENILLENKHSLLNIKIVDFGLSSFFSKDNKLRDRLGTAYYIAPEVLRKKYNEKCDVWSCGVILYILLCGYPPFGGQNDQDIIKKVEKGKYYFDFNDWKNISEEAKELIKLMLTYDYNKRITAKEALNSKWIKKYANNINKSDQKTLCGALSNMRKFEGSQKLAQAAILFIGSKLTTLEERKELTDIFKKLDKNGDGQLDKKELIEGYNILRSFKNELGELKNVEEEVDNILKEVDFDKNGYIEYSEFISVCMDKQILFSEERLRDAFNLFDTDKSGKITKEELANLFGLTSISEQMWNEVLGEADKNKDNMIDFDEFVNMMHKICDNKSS
Chain of Calcium-dependent protein kinase 4 (Plasmodium falciparum (isolate 3D7)) (Q8IBS5 whole entry, looked up): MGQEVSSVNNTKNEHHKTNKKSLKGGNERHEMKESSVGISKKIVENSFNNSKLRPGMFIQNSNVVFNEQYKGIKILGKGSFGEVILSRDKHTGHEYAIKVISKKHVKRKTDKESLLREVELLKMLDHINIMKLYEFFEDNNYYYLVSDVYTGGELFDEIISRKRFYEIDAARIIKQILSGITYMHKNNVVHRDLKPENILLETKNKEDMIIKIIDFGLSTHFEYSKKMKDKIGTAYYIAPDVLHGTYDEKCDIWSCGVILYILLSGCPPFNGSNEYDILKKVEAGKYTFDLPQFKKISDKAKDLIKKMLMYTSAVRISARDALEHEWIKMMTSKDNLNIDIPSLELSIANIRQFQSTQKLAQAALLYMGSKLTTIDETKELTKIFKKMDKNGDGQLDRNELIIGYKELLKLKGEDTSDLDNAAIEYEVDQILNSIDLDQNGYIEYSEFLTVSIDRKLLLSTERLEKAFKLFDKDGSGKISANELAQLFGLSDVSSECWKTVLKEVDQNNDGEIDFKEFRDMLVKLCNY

For the molecule `Fc1ccc2[nH]c3c(NCCCN4CCOCC4)ncnc3c2c1`, the values for the growth inhibition in test [1] and in test [4] were 2% and 98% (active), respectively. For the same molecule, the inhibition – broadly, the drop in the measured response relative to a control, in per cent – is 14% in test [2] and -4% in test [3]. Further, the outcome in test [5], in test [6], in test [7] and in test [8] was inactive.

Take `CCCCCCCCCCN1C(=O)C2C(CCCCNC(C)=O)NC3(C(=O)N(Cc4ccc(C(C)(C)C)cc4)c4ccccc43)C2C1=O` (stereo not drawn): the growth inhibition in test [1] was 65% (active); in test [4], 86% (active). Also, the inhibition in test [2] was 3%; in test [3] it was -3%. Also, the result in test [5], in test [6], in test [7] and in test [8] was inactive.

Consider `COc1nc2c(CCN3CCC(NCc4ccc5c(n4)NC(=O)CO5)CC3)c(Cl)cnc2cc1F`, for which the figures for the growth inhibition in test [1] and in test [4] were 40% and 99% (active), respectively. The inhibition in test [2] was 17%; in test [3] it was -9%. The result in test [5], in test [6], in test [7] and in test [8] was inactive.

In the case of `CN(C)c1ccc(-c2nnc(Sc3ccc(C#N)c([N+](=O)[O-])c3)n2Cc2ccco2)cc1`, the growth inhibition in test [1] was 79% (active); in test [4], 95% (active). In addition, the inhibition in test [2] and in test [3] was 3% in each case. In addition, the outcome in test [5], in test [6], in test [7] and in test [8] was inactive.

Regarding `Cc1ccc(O)cc1Nc1ccnc2cc(-c3ccc(CN4CCCCC4)o3)ccc12`, the growth inhibition in test [1] was 99% (active); in test [4], 100% (active). The inhibition in test [2] is 16%; in test [3] it was 0%. Besides, the outcome in test [5], in test [6], in test [7] and in test [8] was inactive.

Consider `Nc1ncc(-c2ccc(Cl)c(Cl)c2)c(N)n1`, for which the growth inhibition in test [1] is -2%; in test [4], 94% (active). The inhibition is 65% (active) in test [2] and -2% in test [3]. In addition, the result in test [5], in test [6], in test [7] and in test [8] was inactive.

For the molecule `NCC1CCCN1Cc1cccc(-c2ccc(-c3nc4ccc(C(F)(F)F)cc4[nH]3)s2)c1` (stereo not drawn), the results for the growth inhibition in test [1] and in test [4] were 96% (active) and 102% (active), respectively. In addition, the inhibition in test [2] was 17%; in test [3], -3%. Moreover, the result in test [5], in test [6], in test [7] and in test [8] was inactive.

With `O=C(Nc1cccc(CN2CCCN(CCc3ccccc3)CC2)c1)c1ccc(Cl)c(Cl)c1`, the growth inhibition in test [1] is 15%; in test [4], 86% (active). For the same molecule, the inhibition in test [2] was 41%; in test [3], -5%. In addition, the result in test [5], in test [6], in test [7] and in test [8] was inactive.

Consider `CC(C)NCc1ccc(-c2cccc(NC(=O)c3ccc(Cl)cc3)c2)cc1`, for which the growth inhibition in test [1] is 82% (active); in test [4], 100% (active). Also, the inhibition was 20% in test [2] and -7% in test [3]. Moreover, the outcome in test [5], in test [6], in test [7] and in test [8] was inactive.

As to `Cc1ccc(C(=O)c2oc3ccc4c(C)cc(=O)oc4c3c2C)cc1`, the growth inhibition was 48% in test [1] and 86% (active) in test [4]. Besides, the inhibition in test [2] is -8%; in test [3], 1%. Further, the outcome in test [5], in test [6], in test [7] and in test [8] was inactive.

Consider `Cn1cc(Br)c(-c2cccc(Nc3ccnc4cc(-c5nccs5)ccc34)c2)n1`, for which the values for the growth inhibition in test [1] and in test [4] were 32% and 91% (active), respectively. Besides, the inhibition in test [2] is 37%; in test [3] it was -1%. For the same molecule, the result in test [5], in test [6], in test [7] and in test [8] was inactive.

With `c1ccc2[nH]c(-c3ccc(-c4ccc(CN5CCC(N6CCCCC6)CC5)cc4)s3)nc2c1`, the results for the growth inhibition in test [1] and in test [4] were 100% (active) and 99% (active), respectively. Also, the inhibition in test [2] is 26%; in test [3], -5%. Moreover, the result in test [5], in test [6], in test [7] and in test [8] was inactive.

For the molecule `O=C(Cc1cccc2ccccc12)NC1CCN(c2ccnc3cc(Cl)ccc23)C1` (stereo not drawn), the growth inhibition in test [1] was 97% (active); in test [4], 82% (active). The inhibition in test [2] is 13%; in test [3], -2%. For the same molecule, the result in test [5], in test [6], in test [7] and in test [8] was inactive.

For `COc1ccc(CNC2CCN(C)CC2)cc1-c1ccc(S(=O)(=O)NC2CCC2)c(C)c1`, the growth inhibition in test [1] is 96% (active); in test [4], 101% (active). Moreover, the results for the inhibition in test [2] and in test [3] were 24% and 0%, respectively. In addition, the outcome in test [5], in test [6], in test [7] and in test [8] was inactive.

For the molecule `CCN1CCN(Cc2ccc3nc(-c4cc(C)n(Cc5cc(Cl)ccc5OCc5ccccc5)n4)[nH]c3c2)CC1`, the results for the growth inhibition in test [1] and in test [4] were 97% (active) and 102% (active), respectively. Also, the inhibition in test [2] is 11%; in test [3], 2%. Besides, the result in test [5], in test [6], in test [7] and in test [8] was inactive.

Turning to `O=C(/C=C/C=C/c1ccc(Cl)c(Cl)c1)NCCCCCN1CCCC2CCCCC21` (stereo not drawn), the growth inhibition in test [1] is 48%; in test [4], 91% (active). The inhibition in test [2] was 41%; in test [3], -5%. For the same molecule, the result in test [5], in test [6], in test [7] and in test [8] was inactive.

As to `CN(CCN)Cc1cccc(-c2cccc(-c3nc4ccc(F)cc4[nH]3)c2)c1`, the results for the growth inhibition in test [1] and in test [4] were 19% and 95% (active), respectively. The inhibition in test [2] was 20%; in test [3], 6%. Also, the result in test [5], in test [6], in test [7] and in test [8] was inactive.

Regarding `CC(C)CN1CCN(CCNc2c3ccccc3nc3ccccc23)CC1`, the results for the growth inhibition in test [1] and in test [4] were 79% (active) and 97% (active), respectively. Also, the inhibition in test [2] was 26%; in test [3], 0%. Also, the result in test [5], in test [6], in test [7] and in test [8] was inactive.

As to `COc1ccc2c(NN=Cc3ccncc3)ccnc2c1`, the growth inhibition was 6% in test [1] and 95% (active) in test [4]. The inhibition in test [2] is -12%; in test [3], -3%. The result in test [5], in test [6], in test [7] and in test [8] was inactive.

For `COc1ccc(-c2c3c(=O)n(C)c(=O)n(C)c3c3nnc4ccccc4n23)cc1`, the growth inhibition in test [1] is 86% (active); in test [4] it was 96% (active). For the same molecule, the figures for the inhibition in test [2] and in test [3] were -7% and -2%, respectively. Also, the result in test [5], in test [6], in test [7] and in test [8] was inactive.

Take `CN(C)CCOc1cc(O)c2c(c1)OC(C)(C)C=C2c1cccs1`: the growth inhibition in test [1] is 10%; in test [4], 99% (active). Also, the inhibition is 29% in test [2] and -2% in test [3]. The result in test [5], in test [6], in test [7] and in test [8] was inactive.
